PubChem BioAssay (NCATS)
Where “and” joins values, the source holds several entries; their conditions need not be identical. Identical values can stand only once. Records with an inconclusive call do not appear. Calls of active or inactive are those of the source. Calls follow the shape of the dose curve; as a rule, active = well fitted curve in the direction sought with a large enough effect; inconclusive = small, poorly fitted or top-dose-only effect, or another doubt; inactive = no such curve, though single readings can be large; an effect the other way counts as inactive or inconclusive. Where a SMILES comes first, the peptide text is derived from it. [ ]: non-standard residue; d: D form. Hyp = O=C(O)[CH]1C[CH](O)CN1; Phe(ol) = N[CH](CO)Cc1ccccc1; Iva = CC[C](C)(N)C(=O)O; Aib = CC(C)(N)C(=O)O

Key:
CRL-7250 = normal cell line; experiment: Cytotoxic Profiling of Annotated Libraries Using Quantitative High-Throughput Screening (AID 1296008); details: Five cell lines viability, CellTiter-Glo ATP luminescence, 48-72 h; max response: stronger effect = lower value; also: nearly all actives have a fitted effect of over 60% in size; as to max response: % is scaled to controls: 0 for no effect and ±100 for the full control effect
Outline: (§1)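 Cytotoxicity was measured as CellTiter-Glo ATP luminescence, read after 10 min at room temperature. Compound treatment of the cells lasted 48 or 72 hr at 37 degrees Celsius in a qHTS format.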

KB-3-1 = experiment: as above; details: Five cell lines viability, CellTiter-Glo ATP luminescence, 48-72 h; max response: stronger effect = lower value
Outline: as §1

JEG-3 = experiment: Primary qHTS to identify gynecologic anti-cancer compounds using libraries of approved drugs and bioactive compounds (AID 1345084); details: Gynecologic cancer cell panel viability, ATPlite luminescence, 48 h; series mostly up to 57.5 µM; also: nearly all actives have a fitted effect of over 55% in size; as to activity change, negative = cytotoxicity: % is scaled to controls: 0 for no effect and ±100 for the full control effect
Outline: (§2)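 Measured: luminescence after ATPlite addition (15 min, RT). Exposure: 48 h, 37 C, 5% CO2.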

NIH3T3 [1] = experiment: Cytotoxic Profiling of Annotated Libraries Using Quantitative High-Throughput Screening (AID 1296008); details: Five cell lines viability, CellTiter-Glo ATP luminescence, 48-72 h; max response: stronger effect = lower value; also: nearly all actives have a fitted effect of over 60% in size; as to max response: % is scaled to controls: 0 for no effect and ±100 for the full control effect
Outline: as §1

C33A = experiment: Primary qHTS to identify gynecologic anti-cancer compounds using libraries of approved drugs and bioactive compounds (AID 1345084); details: Gynecologic cancer cell panel viability, ATPlite luminescence, 48 h; series mostly up to 57.5 µM; also: nearly all actives have a fitted effect of over 55% in size
Outline: as §2

CAOV3 = experiment: as above; details: Gynecologic cancer cell panel viability, ATPlite luminescence, 48 h; series mostly up to 57.5 µM
Outline: as §2

Es-2 = experiment: as above; details: Gynecologic cancer cell panel viability, ATPlite luminescence, 48 h; series mostly up to 57.5 µM
Outline: as §2

HeLa = experiment: as above; details: Gynecologic cancer cell panel viability, ATPlite luminescence, 48 h; series mostly up to 57.5 µM
Outline: as §2

Hek293T [2] = experiment: as above; details: Gynecologic cancer cell panel viability, ATPlite luminescence, 48 h, control line for the selectivity index; series mostly up to 57.5 µM
Outline: as §2

OV90 = experiment: as above; details: Gynecologic cancer cell panel viability, ATPlite luminescence, 48 h; series mostly up to 57.5 µM
Outline: as §2

PA-1 = experiment: as above; details: Gynecologic cancer cell panel viability, ATPlite luminescence, 48 h; series mostly up to 57.5 µM
Outline: as §2

CASKI = experiment: as above; details: Gynecologic cancer cell panel viability, ATPlite luminescence, 48 h; series mostly up to 57.5 µM
Outline: as §2

SKOV3 = experiment: as above; details: Gynecologic cancer cell panel viability, ATPlite luminescence, 48 h; series mostly up to 57.5 µM
Outline: as §2

HEK293T [3] = experiment: qHTS assay to identify novel small-molecules to repurpose for Merkel cell carcinoma treatment (AID 1296009); details: MCC and control cell lines, CellTiter-Glo viability, 72 h; also: nearly all actives have a fitted effect of over 60% in size
Outline: (§3)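 After compound transfer in DMSO, plates were kept 72 hr at 37 degree celsius. Luminescent ATP signal from CellTiter-Glo served as viability measure, normalized against DMSO and no-cell controls.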

HEK293 = experiment: Cytotoxic Profiling of Annotated Libraries Using Quantitative High-Throughput Screening (AID 1296008); details: Five cell lines viability, CellTiter-Glo ATP luminescence, 48-72 h; max response: stronger effect = lower value; also: nearly all actives have a fitted effect of over 60% in size; as to max response: % is scaled to controls: 0 for no effect and ±100 for the full control effect
Outline: as §1

HaCat [4] = experiment: as above; details: Five cell lines viability, CellTiter-Glo ATP luminescence, 48-72 h; max response: stronger effect = lower value
Outline: as §1

HACAT [5] = experiment: qHTS assay to identify novel small-molecules to repurpose for Merkel cell carcinoma treatment (AID 1296009); details: MCC and control cell lines, CellTiter-Glo viability, 72 h; at 44.8 µM (top of the series) unless noted; also: nearly all actives have a fitted effect of over 60% in size
Outline: as §3

NIH3T3 [6] = experiment: as above; details: MCC and control cell lines, CellTiter-Glo viability, 72 h; series mostly up to 44.8 µM
Outline: as §3
Potency is read from the fitted curve at half-maximal effect.

O=C(Nc1cccc2cccnc12)c1ccc(N2C(=O)[C@@H]3C4C=CC(C4)[C@@H]3C2=O)cc1
inactive: max response (KB-3-1) -2.67%
active: Potency (CRL-7250) 1.3 µM | Potency (JEG-3) 31.6 µM

CC(C)c1ccc(NC(=O)c2cccs2)c(-c2nc3ccccc3[nH]c2=O)c1
inactive: max response (CRL-7250) 4.02% | max response (NIH3T3 [1]) 0.611% | Potency (C33A) | Potency (CAOV3) | Potency (Es-2) | Potency (HeLa) | Potency (Hek293T [2]) | Potency (JEG-3) | Potency (OV90) | Potency (PA-1)

O=C(c1c(F)ccc(NS(=O)(=O)N2CC[C@@H](F)C2)c1F)c1c[nH]c2ncc(-c3cnc(C4CC4)nc3)cc12
active: Potency (CRL-7250) 23.1 µM
inactive: max response (KB-3-1) -23.7% | Potency (C33A) | Potency (CASKI) | Potency (HeLa) | Potency (Hek293T [2]) | Potency (JEG-3) | Potency (PA-1)

CC(=O)O[C@@]12CO[C@@H]1C[C@H](O)[C@@]1(C)C(=O)[C@H](O)C3=C(C)[C@@H](OC(=O)[C@H](O)[C@@H](NC(=O)OC(C)(C)C)c4ccccc4)C[C@@](O)([C@@H](OC(=O)c4ccccc4)C12)C3(C)C (stereo partly drawn)
active: Potency (CRL-7250) 0.005 µM | Potency (KB-3-1) 0.0036 µM | Potency (NIH3T3 [1]) 0.0224 µM
inactive: Potency (C33A) | Potency (CAOV3) | Potency (JEG-3) | Potency (OV90)

COc1ccc(CCCN2CCC(COC(c3ccccc3)c3ccccc3)CC2)cc1
inactive: max response (CRL-7250) -2.98% | max response (KB-3-1) -17.2% | Potency (C33A) | Potency (CASKI) | Potency (Es-2) | Potency (HeLa) | Potency (Hek293T [2]) | Potency (JEG-3) | Potency (OV90) | Potency (PA-1)

CCn1c(=O)c(-c2ccc(Cl)cc2Cl)cc2cnc(Nc3ccc(N4CCNCC4)c(F)c3)nc21
active: Potency (CRL-7250) 1.16 µM | Potency (NIH3T3 [1]) 1.03 µM
inactive: Potency (C33A) | Potency (CAOV3) | Potency (CASKI) | Potency (Es-2) | Potency (Hek293T [2]) | Potency (JEG-3) | Potency (OV90) | Potency (PA-1)

Cc1cc(C)c2c(c1)C(N(Cc1cc(C(F)(F)F)cc(C(F)(F)F)c1)c1nnn(C)n1)CCCN2CC1CCC(C(=O)O)CC1 (stereo not drawn)
inactive: max response (CRL-7250) 2.9% | Potency (C33A) | Potency (CAOV3) | Potency (CASKI) | Potency (Hek293T [2]) | Potency (JEG-3) | Potency (OV90)
active: Potency (KB-3-1) 14.6 µM

NC(=O)N1CCC(CC(=O)N2CCC(C3c4ncc(Br)cc4CCc4cc(Cl)cc(Br)c43)CC2)CC1 (stereo not drawn)
inactive: max response (CRL-7250) -10.9% | max response (NIH3T3 [1]) 2.37% | Potency (C33A) | Potency (CAOV3) | Potency (CASKI) | Potency (Es-2) | Potency (HeLa) | Potency (JEG-3) | Potency (PA-1) | Potency (SKOV3)

CC(=O)O[C@H]1[C@H](O)C[C@@]2(C)C(CC[C@]3(C)C2CC=C2C4CC(C)(C)CC[C@]4(C(=O)O)CC[C@]23C)C1(C)C (stereo partly drawn)
inactive: max response (CRL-7250) -14.7% | max response (KB-3-1) -19.6% | max response (NIH3T3 [1]) -15.2% | Potency (OV90)
active: Potency (SKOV3) 11.2 µM

COc1ccc([C@H]2Cc3cccc(O)c3C(=O)O2)cc1OC
inactive: max response (CRL-7250) -21.6% | max response (KB-3-1) 2.52% | Potency (C33A) | Potency (CAOV3) | Potency (CASKI) | Potency (Es-2) | Potency (HeLa) | Potency (Hek293T [2]) | Potency (JEG-3) | Potency (OV90) | Potency (PA-1) | Potency (SKOV3)

Cc1c(NC(=O)OCC2COCCN2)cn2ncnc(Nc3ccc4c(cnn4Cc4cccc(F)c4)c3)c12 (stereo not drawn)
inactive: max response (CRL-7250) -30.6% | max response (KB-3-1) -18.9% | Potency (CAOV3) | Potency (Es-2) | Potency (HeLa) | Potency (Hek293T [2]) | Potency (OV90)

COc1ccnc(CS(=O)c2nc3cc(OC(F)F)ccc3[nH]2)c1OC (stereo not drawn)
inactive: max response (CRL-7250) -13.2% | max response (KB-3-1) -2.25% and -1.6% | Potency (C33A) | Potency (CASKI) | Potency (Es-2) | Potency (HeLa) | Potency (Hek293T [2]) | Potency (JEG-3) | Potency (OV90) | Potency (PA-1) | Potency (SKOV3)

CC(C)n1nc(C#Cc2ccccc2)c2c(N)ncnc21
inactive: Potency (CASKI) | Potency (Es-2) | Potency (HeLa) | Potency (Hek293T [2]) | Potency (OV90) | Potency (PA-1)
active: Potency (CRL-7250) 16.4 µM | Potency (NIH3T3 [1]) 11.6 µM

CN(CC1COCCO1)S(=O)(=O)Nc1ccc2ccc3ncc(-c4cnn(C)c4)cc3c(=O)c2c1 (stereo not drawn)
active: Potency (CRL-7250) 5.8 µM | Potency (NIH3T3 [1]) 3.26 µM | Potency (HEK293T [3]) 6.51 µM | Potency (HeLa) 14.1 µM | Potency (SKOV3) 15.8 µM
inactive: Potency (C33A) | Potency (CASKI) | Potency (Es-2) | Potency (Hek293T [2]) | Potency (JEG-3) | Potency (OV90)

CCCSc1nc(N[C@@H]2C[C@H]2c2ccc(F)c(F)c2)c2nnn([C@@H]3C[C@H](OCCO)[C@@H](O)[C@H]3O)c2n1
inactive: outcome (CRL-7250) | max response (KB-3-1) -26.6% | max response (NIH3T3 [1]) -24.3% | Potency (C33A) | Potency (CAOV3) | Potency (Es-2) | Potency (HeLa) | Potency (Hek293T [2]) | Potency (JEG-3) | Potency (OV90) | Potency (PA-1) | Potency (SKOV3)

CCC(C)(NC(=O)C(CCC(N)=O)NC(=O)C1CC(O)CN1C(=O)C(C)(C)NC(=O)C(C)(C)NC(=O)C(CC(C)C)NC(=O)CNC(=O)C(NC(=O)C(C)(C)NC(=O)C(C)(C)NC(=O)C(C)(C)NC(=O)C(Cc1ccccc1)NC(C)=O)C(C)C)C(=O)N1CC(O)CC1C(=O)NC(C)(C)C(=O)NC(CO)Cc1ccccc1 (stereo not drawn) (Ac-F[Aib][Aib][Aib]VGL[Aib][Aib][Hyp]Q[Iva][Hyp][Aib][Phe(ol)]; configuration not given here)
inactive: max response (HEK293) -14.6% | outcome (HaCat [4]) | max response (NIH3T3 [1]) 2.9% | outcome (HACAT [5]) inactive [at 9.27 µM] | activity change, negative = cytotoxicity (C33A) -28.9% [at 6.55 µM] | activity change, negative = cytotoxicity (CAOV3) -2.26% [at 6.55 µM] | activity change, negative = cytotoxicity (CASKI) -19.9% [at 6.55 µM] | activity change, negative = cytotoxicity (Es-2) -0.689% [at 6.55 µM] | activity change, negative = cytotoxicity (HeLa) -3.33% [at 6.55 µM] | activity change, negative = cytotoxicity (Hek293T [2]) -7.78% [at 6.55 µM] | activity change, negative = cytotoxicity (JEG-3) -14.6% [at 6.55 µM] | activity change, negative = cytotoxicity (OV90) -17.1% [at 6.55 µM]

CCn1c(-c2nonc2N)nc2c(C#CCO)ncc(OCCCN)c21
inactive: outcome (HaCat [4]) | outcome (NIH3T3 [1]) | outcome (HACAT [5]) | Potency (NIH3T3 [6]) | Potency (C33A) | Potency (Es-2) | Potency (HeLa)
active: Potency (HEK293) 7.31 µM | Potency (CASKI) 25.1 µM

C/C=C/C=C/C=C/C(=O)O[C@@H]1C=C2COC(=O)[C@]2(O)[C@@]2(C)CCCC(C)(C)[C@H]12
inactive: max response (CRL-7250) -25.9% | max response (KB-3-1) -0.753% | max response (NIH3T3 [1]) -4.92% | Potency (CAOV3) | Potency (Es-2) | Potency (HeLa) | Potency (Hek293T [2]) | Potency (JEG-3) | Potency (OV90) | Potency (PA-1)
